The record followed here is PubChem BioAssay (NCATS).

Assay [1] in a line: AP1 Signaling Pathway (AID 357; active = well fitted curve in either direction with a large enough effect, not every such curve was filed as active;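 note: ME-180 reporter cells stimulated with EGF at its EC50 level; % is set by controls: 0 for no effect and ±100 for the full control effect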). The settings on record: ME-180 AP-1-bla reporter, EGF-induced, beta-lactamase ratio, 5 h; at 7.69 µM (top of the series) unless noted. The procedure, abridged: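 Titration-series screen for positive or negative modulators of EC50 EGF-induced signaling in ME-180 cells carrying an AP-1-driven beta-lactamase reporter. After 5 hours at 37 degrees Celsius, CCF4 460nm/530nm emission ratio gave %Activity; AC50 values derived.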

The target of assay [2] is Cytochrome P450 1A2 (Homo sapiens) (UniProt P05177). Nature of the assay: p450-cyp1a2 (AID 410; calls by dose curve; note: potency is the fitted concentration of half-maximal effect;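 for activity change, negative = inhibition: -100% = full effect of reference inhibitor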). The procedure, abridged:
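Read-out is luminescence from luciferin produced by CYP1A2 demethylation of Luciferin-ME (100uM, at Km). Detection reagent stopped the 60 min NADPH-dependent reaction; signals were normalized to 57 uM furafylline.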

The nature of assay [3]: Stat Signaling Pathway (AID 446; active = well fitted curve in either direction with a large enough effect, not every such curve was filed as active;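 note: ME-180 cervical cancer cells given 40 pM IL-6 alongside compound; SIE-controlled beta-lactamase reporter measured as 460/530 nm FRET emission ratio; % is set by controls: 0 for no effect and ±100 for the full control effect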). The settings on record: ME-180 (cervical carcinoma) SIE beta-lactamase reporter, IL-6 stimulated, 5 h; at 7.69 µM (top of the series) unless noted. The procedure, abridged:
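Overnight-plated ME-180 cells bearing a STAT Inducible Element beta-lactamase reporter; 5 h co-exposure to compound and 40 pM IL-6; values normalized to 300 pM IL-6 and 125 nM JAK inhibitor controls.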

The target in assay [4] is Glucocorticoid receptor (Homo sapiens) (UniProt P04150). As to the kind of experiment: GR-EFC Redistribution (AID 451; calls by dose curve; note: potency is the fitted concentration of half-maximal effect). The settings on record: CHO-K1 GR-EFC translocation, beta-gal luminescence, 2 h. The method in brief: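 CHO-K1 cells expressing nuclear EA and GR-ED fragments of b-gal; compounds titrated up to 46 uM final, 2 h at 37 C. GR nuclear translocation read as complemented b-gal luminescence after 1 h RT detection.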

The target of assay [5] is 3',5'-cyclic-AMP phosphodiesterase 4B (Homo sapiens) (UniProt Q07343). Nature of the assay: qHTS Assay for Inhibitors of PDE-IV (AID 607; active = well fitted activation curve with a large enough effect in the main read-out, with a control signal flat, not every such curve was filed as active; note: % of control where 0% means no effect). The method in brief: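 Live HEK293 cells with a modified cyclic nucleotide-gated (CNG) channel report intracellular cAMP via membrane-potential dye fluorescence (ex 535/em 590 nm). Endogenous PDE-IV was targeted. Compounds were tested at up to 22.9 uM final; RO 20-1724 100 uM served as control.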

A short description of assay [6]: qHTS Assay for Lipid Storage Modulators (AID 1519; calls by dose curve). The settings on record: Drosophila S3 cells, BODIPY lipid droplet/cell ratio, laser cytometry, cells loaded with oleic acid. The procedure, abridged: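 Cells seeded at 5,000 per well were treated with compounds over a concentration series and loaded with oleic acid (400 uM, as added). Lipid droplet fluorescence (488 nm excitation, 500-530 nm channel) was read by laser-scanning cytometry and normalized to 20 uM Triacsin C.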
(qHTS replaces the single test concentration by a dilution series.)

Assay [7] concerns the target Ubiquitin carboxyl-terminal hydrolase 1 (Homo sapiens) (UniProt O94782). Nature of the assay: Inhibitors of USP1/UAF1: Pilot qHTS (AID 504865).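 Note: rhodamine fluorescence freed from ubiquitin-rhodamine substrate followed over time; top concentration of the series differs between compounds; % is set by controls: 0 for no effect and ±100 for the full control effect; nearly all actives have a fitted effect of over 35% in size.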 The method in brief: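 USP1/UAF1 complex at 1 nM preincubated 15 min at room temperature with compound, then Ub-Rho substrate added at 150 nM final. Fluorescence (480/540 nm) read kinetically in 50 mM HEPES pH 7.8, 0.5 mM EDTA, 1 mM TCEP, 0.1 mg/ml BSA, 0.01% Tween-20.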

For assay [8], the target named is Rap guanine nucleotide exchange factor 3 (Homo sapiens) (UniProt O95398). Nature of the assay: Confirmatory qHTS for antagonist of cAMP-regulated guanine nucleotide exchange factor 3 (EPAC1) (AID 1645880).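 Note: plate controls were DMSO only for no effect and full effect of the ATA control for full effect; nearly all actives have a fitted effect of over 55% in size.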 The method in brief: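 Released BODIPY-GDP fluoresces less than Rap1-bound BODIPY-GDP; the signal is followed at 480/540 nm at 5-min intervals over 30 min, after 5 min at room temperature. Reactions contain 100 nM EPAC1, 250 nM RAP1B-BODIPY-GDP and 50 uM GDP; results are normalized to ATA and DMSO.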

Assay [9] has the same target. Nature of the assay: Confirmatory qHTS for agonist of cAMP-regulated guanine nucleotide exchange factor 3 (EPAC1) (AID 1645881).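 Note: EPAC1 catalysed release of BODIPY-GDP from Rap1B seen as fluorescence loss; nearly all actives have a fitted effect of over 75% in size.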
Assay [10] deals with Rap guanine nucleotide exchange factor 4 (Homo sapiens) (UniProt Q8WZA2). Nature of the assay: Confirmatory qHTS for agonist of cAMP-regulated guanine nucleotide exchange factor 4 (EPAC2) (AID 1645884).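 Note: nucleotide exchange releases bodipy-GDP from Rap1 and this lowers its fluorescence; % is set by controls: 0 for no effect and ±100 for the full control effect; nearly all actives have a fitted effect of over 65% in size.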
Assay [11] has the same target. As to the kind of experiment: Confirmatory qHTS for antagonist of cAMP-regulated guanine nucleotide exchange factor 4 (EPAC2) (AID 1645885). Note: nearly all actives have a fitted effect of over 25% in size. Note: potency is the fitted concentration of half-maximal effect.
Assay [12] addresses Cytochrome P450 3A4 (Homo sapiens) (UniProt P08684). As to the kind of experiment: qHTS Assay for Activators of Cytochrome P450 3A4 (AID 885). Note: nearly all actives have a fitted effect of over 65% in size. The method in brief:
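Using 20nM recombinant human CYP3A4 in potassium phosphate (200mM), substrate Luciferin-PPXE at 25uM, luminescent luciferin detection followed a 60-min RT NADPH reaction; data scaled to 57 uM ketoconazole.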

The nature of assay [13]: Confirmation and Secondary Assay for Modulators of Hemoglobin Beta Chain Splicing at IVS2 654 locus (AID 910).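 Note: HeLa cells stably carrying EGFP split by mutant beta-globin IVS2-654 intron; % of control where 0% means no effect.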 The method in brief:
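HeLa cells stably expressing EGFP interrupted by β-globin IVS2-654 intron, seeded overnight in Opti-MEM/2% FCS, then treated 2 days at 37 °C. Restored splicing read as total peak GFP intensity per well by laser scanning cytometry (488 nm excitation, 500–520 nm emission); 500 nM antisense PNA as control.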

Assay [14] in a line: Confirmation and Secondary Assay for Modulators of Hemoglobin Beta Chain Splicing at IVS2 705 locus (AID 930).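 Note: HeLa cells stably expressing the EGFP-705 splicing reporter; GFP fluorescence per well restored by corrected splicing of the IVS2-705 intron in EGFP; % of control where 0% means no effect.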 The method in brief:
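Stable HeLa line with EGFP disrupted by mutant beta-globin intron 2 (705). Overnight attachment, then 2 days of compound at 37C, 5% CO2. Signal: peak GFP intensity summed over objects 5-250 µm.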

In assay [15] the target is Cytochrome P450 3A4 (Homo sapiens) (UniProt P08684). Nature of the assay: qHTS Assay for Inhibitors and Substrates of Cytochrome P450 3A4 (AID 884). Note: nearly all actives have a fitted effect of over 50% in size. Note: potency is the fitted concentration of half-maximal effect. The method in brief: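 Luminescent readout of luciferin produced by CYP3A4 (20 nM) dealkylation of Luciferin-PPXE, 25 uM (its KM). NADPH-driven reaction ran 60 min at RT after 10 min compound preincubation; data scaled to 57 uM ketoconazole as 100% inhibition.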

In assay [16] the target is Lysosomal acid glucosylceramidase (Homo sapiens) (UniProt P04062). As to the kind of experiment: Glucocerebrosidase-p2 (AID 348; in the data active = potency below about 10 µM; note: potency is the fitted concentration of half-maximal effect). The settings on record: purified GBA, blue fluorogenic substrate, 40 min. The method in brief: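 Normal human glucocerebrosidase (0.2 nM) with blue fluorogenic substrate (80 uM final) in citrate/phosphate pH 5.9 with 10mM sodium taurocholate, 0.01% tween-20; 40 min RT, NaOH/glycine stop; fluorescence Ex 365/Em 440; AC50 from a titration from 0.6 nM upwards.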

A short description of assay [17]: NFAT Signaling Pathway (AID 444; active = well fitted curve in either direction with a large enough effect, not every such curve was filed as active;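 note: carbachol stimulus at about its EC50 of 1 µM final; % is set by controls: 0 for no effect and ±100 for the full control effect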). The settings on record: Jurkat NFAT-bla M1, carbachol, beta-lactamase ratio, 5 h; at 7.69 µM (top of the series) unless noted. The method in brief:
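Jurkat cells with NFAT-driven β-lactamase reporter and co-expressed M1 receptor, stimulated with carbachol (final 1 uM, ~EC50), compound titration, 5 h at 37 °C. CCF4 loaded 1 h at RT; 460/530 nm ratio gave %activity and AC50.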

Assay [18] addresses Glucocorticoid receptor (Homo sapiens) (UniProt P04150). Nature of the assay: GR-GFP Redistribution (AID 450;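 active = compounds whose dose series gives a full or clear partial fitted curve of increased nuclear translocation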; note: potency is the fitted concentration of half-maximal effect). Conditions: U2OS GR-GFP nuclear translocation, laser cytometry, 2 h.
The target of assay [19] is Mitogen-activated protein kinase 10 (Mus musculus) (UniProt Q61831). As to the kind of experiment: JNK3 AlphaScreen Assay (AID 530; active = well fitted curve in either direction with a large enough effect, not every such curve was filed as active;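 note: kinase came from lysate of stimulated human HepG2 cells; signal reports phosphorylation of biotinylated GST-cJun 1-79 at Ser73 with 10 µM ATP; % is set by controls: 0 for no effect and ±100 for the full control effect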). The method in brief: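 HepG2 lysate (IL-1b/TNFa pre-activated) + biotin-GST-cJun 1-79 + anti-pSer73 cJun; cpd titration, 15 min RT; ATP 10 uM start; Tris pH 7.6, MgCl2, DTT, vanadate; beads in EDTA buffer; AlphaScreen.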
On the technique in general: Alpha assays give light when donor and acceptor beads are brought close together.

Where [20] appears, read: measured here: cell count channel max response.
The mark [21] stands for this setting: measured here: lipid channel max response.

SMILES strings stand for the structures. Records with an inconclusive call do not appear. The source made the active and inactive calls. Unless noted, calls come from the whole dose curve; as a rule, active = well fitted curve in the direction sought with a large enough effect; inconclusive = small, poorly fitted or top-dose-only effect, or another doubt; inactive = no such curve, though single readings can be large; an effect the other way counts as inactive or inconclusive.

Chain of Rap guanine nucleotide exchange factor 3 (Homo sapiens) (O95398 whole entry, looked up): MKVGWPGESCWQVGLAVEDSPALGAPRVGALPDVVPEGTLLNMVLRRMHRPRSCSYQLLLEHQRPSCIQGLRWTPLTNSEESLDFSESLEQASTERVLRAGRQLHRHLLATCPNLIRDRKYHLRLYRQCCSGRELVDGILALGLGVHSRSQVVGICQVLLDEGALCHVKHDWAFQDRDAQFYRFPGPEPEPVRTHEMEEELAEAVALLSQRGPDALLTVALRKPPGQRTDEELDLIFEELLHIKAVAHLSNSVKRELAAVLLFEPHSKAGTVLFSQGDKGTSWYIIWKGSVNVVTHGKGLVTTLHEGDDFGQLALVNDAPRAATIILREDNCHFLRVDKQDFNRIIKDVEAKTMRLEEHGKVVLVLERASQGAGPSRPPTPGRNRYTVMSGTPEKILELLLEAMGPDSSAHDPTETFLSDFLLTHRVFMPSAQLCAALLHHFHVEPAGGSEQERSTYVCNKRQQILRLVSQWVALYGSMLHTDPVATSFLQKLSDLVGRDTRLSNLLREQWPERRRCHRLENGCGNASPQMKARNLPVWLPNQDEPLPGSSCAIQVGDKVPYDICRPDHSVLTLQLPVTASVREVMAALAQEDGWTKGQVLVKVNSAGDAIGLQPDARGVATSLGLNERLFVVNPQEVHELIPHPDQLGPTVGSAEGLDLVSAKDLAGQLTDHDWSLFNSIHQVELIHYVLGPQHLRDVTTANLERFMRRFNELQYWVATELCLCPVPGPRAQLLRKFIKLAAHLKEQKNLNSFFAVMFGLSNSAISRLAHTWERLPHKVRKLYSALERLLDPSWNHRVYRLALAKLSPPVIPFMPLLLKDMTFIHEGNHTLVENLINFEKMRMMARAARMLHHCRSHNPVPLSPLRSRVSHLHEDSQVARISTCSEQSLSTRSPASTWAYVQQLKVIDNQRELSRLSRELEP
Chain of Glucocorticoid receptor (Homo sapiens) (P04150 whole entry, looked up, the tested form may be a part): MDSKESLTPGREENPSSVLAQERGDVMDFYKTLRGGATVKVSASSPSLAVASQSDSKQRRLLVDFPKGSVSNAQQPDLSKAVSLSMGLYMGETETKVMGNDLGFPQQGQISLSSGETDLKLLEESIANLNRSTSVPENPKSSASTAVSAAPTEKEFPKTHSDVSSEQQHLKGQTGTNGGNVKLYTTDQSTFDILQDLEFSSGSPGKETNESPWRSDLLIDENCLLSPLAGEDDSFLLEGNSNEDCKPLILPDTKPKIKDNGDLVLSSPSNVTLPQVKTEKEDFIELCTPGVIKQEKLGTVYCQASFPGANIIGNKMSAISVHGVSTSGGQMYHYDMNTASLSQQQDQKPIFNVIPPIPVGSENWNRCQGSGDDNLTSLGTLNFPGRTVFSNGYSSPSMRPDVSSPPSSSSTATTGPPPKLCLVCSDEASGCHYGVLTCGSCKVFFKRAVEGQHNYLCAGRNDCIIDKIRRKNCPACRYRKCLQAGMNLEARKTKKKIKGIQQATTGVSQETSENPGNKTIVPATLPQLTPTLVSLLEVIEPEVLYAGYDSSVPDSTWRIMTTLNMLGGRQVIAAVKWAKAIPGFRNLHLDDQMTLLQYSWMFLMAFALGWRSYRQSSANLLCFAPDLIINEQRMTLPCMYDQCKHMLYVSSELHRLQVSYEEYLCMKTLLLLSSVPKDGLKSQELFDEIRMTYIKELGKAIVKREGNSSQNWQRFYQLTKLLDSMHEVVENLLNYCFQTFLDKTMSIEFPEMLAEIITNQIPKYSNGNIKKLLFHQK
Chain of Rap guanine nucleotide exchange factor 4 (Homo sapiens) (Q8WZA2 whole entry, looked up): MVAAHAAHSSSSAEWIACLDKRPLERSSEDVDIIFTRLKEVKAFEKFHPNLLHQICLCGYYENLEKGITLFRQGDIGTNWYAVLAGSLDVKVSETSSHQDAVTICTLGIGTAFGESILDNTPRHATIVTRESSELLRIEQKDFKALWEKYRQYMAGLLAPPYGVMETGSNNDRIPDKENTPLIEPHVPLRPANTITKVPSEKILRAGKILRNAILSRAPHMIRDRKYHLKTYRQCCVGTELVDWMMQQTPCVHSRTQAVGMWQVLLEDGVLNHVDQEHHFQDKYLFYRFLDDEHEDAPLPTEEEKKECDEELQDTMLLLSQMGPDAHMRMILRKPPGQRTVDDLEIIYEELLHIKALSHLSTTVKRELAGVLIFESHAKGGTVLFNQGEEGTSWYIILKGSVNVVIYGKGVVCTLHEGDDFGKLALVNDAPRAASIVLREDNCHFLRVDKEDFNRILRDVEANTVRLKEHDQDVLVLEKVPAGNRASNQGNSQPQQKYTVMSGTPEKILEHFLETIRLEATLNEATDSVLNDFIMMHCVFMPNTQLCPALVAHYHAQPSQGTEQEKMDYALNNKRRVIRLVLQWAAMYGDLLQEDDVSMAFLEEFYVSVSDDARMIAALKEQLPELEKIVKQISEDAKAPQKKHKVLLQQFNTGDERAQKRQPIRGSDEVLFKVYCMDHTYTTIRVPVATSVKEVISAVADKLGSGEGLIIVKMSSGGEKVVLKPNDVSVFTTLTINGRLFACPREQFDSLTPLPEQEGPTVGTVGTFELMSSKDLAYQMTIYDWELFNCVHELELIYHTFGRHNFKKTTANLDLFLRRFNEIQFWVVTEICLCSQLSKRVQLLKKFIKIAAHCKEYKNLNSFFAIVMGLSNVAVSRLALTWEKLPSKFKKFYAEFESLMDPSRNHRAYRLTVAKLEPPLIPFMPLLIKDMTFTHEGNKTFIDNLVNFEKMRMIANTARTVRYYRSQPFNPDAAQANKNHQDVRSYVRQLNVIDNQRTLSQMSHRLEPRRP
Chain of Cytochrome P450 3A4 (Homo sapiens) (P08684 whole entry, looked up): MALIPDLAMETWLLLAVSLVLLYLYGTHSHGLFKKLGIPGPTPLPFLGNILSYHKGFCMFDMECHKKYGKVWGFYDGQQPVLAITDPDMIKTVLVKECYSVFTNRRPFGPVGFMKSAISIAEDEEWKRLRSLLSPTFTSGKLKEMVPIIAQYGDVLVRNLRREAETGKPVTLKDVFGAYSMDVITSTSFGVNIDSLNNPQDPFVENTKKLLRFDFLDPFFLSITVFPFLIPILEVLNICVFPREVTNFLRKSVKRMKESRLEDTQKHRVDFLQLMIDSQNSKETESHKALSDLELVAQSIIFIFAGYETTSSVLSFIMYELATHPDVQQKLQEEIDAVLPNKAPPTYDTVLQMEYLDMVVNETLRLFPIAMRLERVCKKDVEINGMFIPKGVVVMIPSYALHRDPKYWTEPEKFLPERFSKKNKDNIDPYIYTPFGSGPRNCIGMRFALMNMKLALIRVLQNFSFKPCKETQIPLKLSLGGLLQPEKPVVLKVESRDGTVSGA
Chain of Ubiquitin carboxyl-terminal hydrolase 1 (Homo sapiens) (O94782 whole entry, looked up): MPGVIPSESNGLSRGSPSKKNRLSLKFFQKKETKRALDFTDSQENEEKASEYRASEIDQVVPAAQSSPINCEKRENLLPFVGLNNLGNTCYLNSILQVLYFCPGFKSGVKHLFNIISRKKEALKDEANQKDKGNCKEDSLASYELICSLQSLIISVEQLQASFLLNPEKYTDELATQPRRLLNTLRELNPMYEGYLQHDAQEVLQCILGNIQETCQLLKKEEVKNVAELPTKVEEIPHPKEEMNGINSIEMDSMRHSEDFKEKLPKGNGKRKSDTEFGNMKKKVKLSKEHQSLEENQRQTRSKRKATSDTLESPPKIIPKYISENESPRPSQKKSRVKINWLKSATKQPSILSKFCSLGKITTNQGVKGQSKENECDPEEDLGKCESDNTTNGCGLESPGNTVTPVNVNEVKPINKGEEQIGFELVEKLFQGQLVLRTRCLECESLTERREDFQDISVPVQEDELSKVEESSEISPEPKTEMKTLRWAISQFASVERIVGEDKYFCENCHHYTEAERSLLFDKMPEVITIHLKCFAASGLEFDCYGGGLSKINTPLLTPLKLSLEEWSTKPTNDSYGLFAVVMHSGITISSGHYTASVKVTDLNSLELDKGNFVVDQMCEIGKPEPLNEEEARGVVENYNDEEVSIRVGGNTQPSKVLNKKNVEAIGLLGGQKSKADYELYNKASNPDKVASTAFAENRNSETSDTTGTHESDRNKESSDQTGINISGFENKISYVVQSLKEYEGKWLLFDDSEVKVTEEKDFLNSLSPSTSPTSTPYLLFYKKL
Chain of Cytochrome P450 1A2 (Homo sapiens) (P05177 whole entry, looked up): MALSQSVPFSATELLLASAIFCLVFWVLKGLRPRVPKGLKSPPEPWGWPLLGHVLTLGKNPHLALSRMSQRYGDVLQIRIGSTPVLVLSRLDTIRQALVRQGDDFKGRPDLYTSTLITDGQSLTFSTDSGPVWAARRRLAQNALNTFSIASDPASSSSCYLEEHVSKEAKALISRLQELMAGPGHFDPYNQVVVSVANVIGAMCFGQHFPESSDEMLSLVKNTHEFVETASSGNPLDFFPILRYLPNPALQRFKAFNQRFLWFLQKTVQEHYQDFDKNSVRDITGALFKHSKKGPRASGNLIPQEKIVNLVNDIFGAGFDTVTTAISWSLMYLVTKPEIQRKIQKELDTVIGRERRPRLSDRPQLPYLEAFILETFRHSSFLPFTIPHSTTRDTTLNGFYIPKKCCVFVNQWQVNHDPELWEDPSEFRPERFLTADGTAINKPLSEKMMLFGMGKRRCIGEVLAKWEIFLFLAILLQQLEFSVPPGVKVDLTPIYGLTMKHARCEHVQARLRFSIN
Chain of Lysosomal acid glucosylceramidase (Homo sapiens) (P04062 whole entry, looked up): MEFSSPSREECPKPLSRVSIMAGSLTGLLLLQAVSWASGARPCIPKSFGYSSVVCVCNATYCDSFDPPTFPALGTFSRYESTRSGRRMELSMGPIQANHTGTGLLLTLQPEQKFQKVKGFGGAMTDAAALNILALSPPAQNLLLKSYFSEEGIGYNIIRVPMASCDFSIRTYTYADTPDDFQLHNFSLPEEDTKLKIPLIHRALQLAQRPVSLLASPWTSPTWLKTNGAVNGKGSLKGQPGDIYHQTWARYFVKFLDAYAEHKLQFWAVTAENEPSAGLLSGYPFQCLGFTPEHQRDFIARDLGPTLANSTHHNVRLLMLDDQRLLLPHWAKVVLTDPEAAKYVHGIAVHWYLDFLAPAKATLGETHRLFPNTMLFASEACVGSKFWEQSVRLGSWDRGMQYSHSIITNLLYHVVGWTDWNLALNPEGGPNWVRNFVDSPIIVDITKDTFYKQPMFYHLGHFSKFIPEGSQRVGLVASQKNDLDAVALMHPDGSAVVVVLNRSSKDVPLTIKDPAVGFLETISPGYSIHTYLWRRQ

For `Nc1nc2n[nH]nc2c(=O)[nH]1`, the activity change, negative = inhibition in assay [1] is -1.23% [at 17.2 µM] (inactive); in assay [6] (at 25.7 µM (top of the series)), -1.04% (inactive). Further, the Potency result in assay [2], in [5], in assay [7], in [8], in [9] and in assay [10] was “inactive” throughout. The Potency entry in [11] is “inactive”. Also, the activity, negative = inhibition in [3] is -26.9% [at 17.2 µM] (inactive). The Potency in assay [4] is > 20.6 µM (inactive). Further, the max response turned out to be 15.7% in assay [6] (setting [20]) and 11% in [6] (setting [21]).

Consider `CC(=O)OC1CCC23CC1(C)CCC2C(C)(C)CC3OC(C)=O` (stereo not given), for which the Potency result in assay [12], in [13], in assay [8], in assay [9] and in [10] was “inactive” in each case. Further, the compound was called inactive in assay [14]. In addition, the activity change, negative = inhibition in assay [6] (at 57.5 µM (top of the series)) is 2.71% (inactive). The figures for the max response in [6] (setting [20]) and in assay [6] (setting [21]) were 3.38% and 6.37%, respectively. For the same compound, the Potency in assay [11] was 39.3 µM (active).

Turning to `COc1ccc2c(c1)OCc1c-2oc2cc(OC)ccc12`, the Potency entry in assay [12], in assay [13], in [8], in assay [9], in [10] and in [11] was “inactive” in each case. The compound was called inactive in assay [14]. For the same compound, in [6] (at 57.5 µM (top of the series)), the activity change, negative = inhibition was 8.22% (inactive). For the same compound, the max response in [6] (setting [20]) was -1.79%; in [6] (setting [21]), 8.38%.

Consider `N[C@H](C(=O)O)C(O)C(O)C(O)CO` (stereo not given in full), for which the Potency entry in assay [15], in assay [13], in assay [7], in [8], in assay [9] and in assay [10] was “inactive” throughout. Moreover, the Potency result in assay [11] was “inactive”. The compound was called inactive in [14]. Also, the activity change, negative = inhibition in [6] (at 57.5 µM (top of the series)) is 2.74% (inactive). For the same compound, the max response is -0.517% in [6] (setting [20]) and 3.07% in assay [6] (setting [21]).

With `COc1ccccc1CNc1ncnc2ccc(-c3cccnc3)cc12`, the Potency is > 11.4 µM (inactive) in assay [16]; 0.316 µM (active) in assay [2]; > 46 µM (inactive) in assay [18]; > 46 µM (inactive) in assay [4]; 2 µM (active) in [15]. The results for the activity change, negative = inhibition in assay [17] and in assay [6] (at 57.5 µM (top of the series)) were 12.3% (inactive) and 3.28% (inactive), respectively. In addition, the activity, negative = inhibition in assay [3] was -17.2% (inactive). The Potency entry in [19], in [12], in [8], in [9] and in assay [10] was “inactive” in each case. Besides, in assay [14], the result was inactive. Also, the max response in assay [6] (setting [20]) was -9.63%; in assay [6] (setting [21]), -6.23%.
